Assay outcomes as filed in PubChem BioAssay.
A selection: hits, their analogues and other compounds. The true share with any hit is near 6.6%.
HT1080 IDH1KD tx = qHTS for induction of synthetic lethality in tumor cells producing 2HG: qHTS for the HT-1080-IDH1KD cell line; HT-1080 IDH1 knockdown viability, ATP luminescence, 48 h; 2% of 360,000 active; Potency, µM (top dose mostly 46.1 µM), for the others: at the highest dose activity, negative = toxicity, actives largely listed as cytotoxic; AID 686971, 2013;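 note: 0% = DMSO wells and -100% = cell-free medium wells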
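Using the IDH1-knockdown HT-1080 line run in the same batch and compound series as the NT line, viability after 48 h at 37 °C was determined by CellTiter-Glo luminescence and expressed as % activity.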
KB-3-1 cytotox = qHTS assay for MDR1-selective chemotherapeutics: Primary screen using the parental adenocarcinoma cell KB-3-1; KB-3-1 viability, CellTiter-Glo ATP luminescence, 72 h; Potency, µM (titrated, usually from 46.1 µM), hits mostly cytotoxic; 1.4% of 400,000 active; note: % is set by controls: 0 for no effect and ±100 for the full control effect; nearly all actives have a fitted effect of over 60% in size
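KB-3-1 parental drug-naive adenocarcinoma cells in DMEM/10% FBS, incubated 72 h at 37 C with pin-transferred compounds across a concentration series. Viability by CellTiter-Glo luminescence; concentration-response curves fitted after normalization.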
HepG2 tox = qHTS for Inhibitors of TGF-b: Cytotox Counterscreen; HepG2 CAGA-GFP viability, ATP luminescence, 18 h; Potency, µM (series often up to 46.1 µM), without a hit: top-dose activity change, negative = cytotoxicity, usual class: cytotoxic; 0.76% of 410,000 active; AID 588856, 2011
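CellTiter-Glo luminescence gave cytotoxicity after 18 hours at 37 degrees C. The cells were HepG2 CAGA-GFP in 1% FBS DMEM, stimulated with 500 pg/mL TGF-beta after compound addition. %Activity was normalised to no-cell wells (complete cell-killing) and DMSO (no toxicity), and curves were fitted and classified.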
HT1080-NT tox = qHTS for induction of synthetic lethality in tumor cells producing 2HG: qHTS for the HT-1080-NT fibrosarcoma cell line; 1.6% of 360,000 active; AID 686970, 2013; Potency, µM (doses to about 46.1 µM), for the others: at the highest dose activity, negative = less viability, actives largely listed as cytotoxic; HT-1080-NT fibrosarcoma viability, CellTiter-Glo ATP luminescence, 48 h;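 note: NT is the 2HG producing partner of a matched IDH1 knockdown line; 0% = DMSO-treated cells and -100% = media-only wells without cells; nearly all actives have a fitted effect of over 55% in size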
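Fibrosarcoma NT cells, 750 per well in 5% FBS RPMI, were exposed to compound for 48 hours. Viability: CellTiter-Glo luminescence.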
KB-V1 MDR tox = qHTS assay for MDR1-selective chemotherapeutics: Primary screen using the drug-selected MDR subline cells KB-V1 | KB-V1 MDR cells viability, CellTiter-Glo, 72 h | Potency, µM (top dose mostly 46.1 µM), actives largely listed as cytotoxic | 3.4% of 400,000 active; note: % is set by controls: 0 for no effect and ±100 for the full control effect; nearly all actives have a fitted effect of over 60% in size
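Cells of the MDR subline KB-V1 are plated, dosed with compound at multiple concentrations, and incubated 72 h at 37 degrees C; CellTiter-Glo is then added and luminescence read after 10 min.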
TGFb inhibitor = qHTS for Inhibitors of TGF-b. HepG2 CAGA-GFP TGF-b/SMAD3 reporter, GFP fluorescence, 18 h; TGF-beta stimulated, 500 pg/mL final. Potency, µM (titrated, usually from 46.1 µM), without a hit: at the top dose activity, negative = inhibition, most hits filed as inhibitors. 1.2% of 410,000 active; note: % is set by controls: 0 for no effect and ±100 for the full control effect; nearly all actives have a fitted effect of over 65% in size
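Cell-based qHTS in HEPG2 carrying a CAGA-GFP Smad reporter; compounds added before 500 pg/mL final TGF-beta, 18 h incubation at 37 degrees C, GFP fluorescence quantified per cell by imaging cytometry.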
Active calls of the source: *; i = inactive; ? = inconclusive; . = no result shown. Calls come from the whole dose curve; as a rule, active = well fitted curve in the direction sought with a large enough effect; inconclusive = small, poorly fitted or top-dose-only effect, or another doubt; inactive = no such curve, though single readings can be large; an effect the other way counts as inactive or inconclusive. Potency is the fitted concentration of half-maximal effect.

SMILES | HT1080 IDH1KD tx | KB-3-1 cytotox | HepG2 tox | HT1080-NT tox | KB-V1 MDR tox | TGFb inhibitor
CN(C)c1ccc(C(=C2C=CC(=[N+](C)C)C=C2)c2ccc(N(C)C)cc2)cc1 | . | 2.6µM* | -93% | . | i | ?
COc1ccc(N2CC(C(=O)Nc3cc(C(F)(F)F)ccc3N3CCCC3)CC2=O)c(OC)c1 (centres undefined) | 21µM* | ? | 7% | 21µM* | ? | 16%
CC(C)(C)OC(=O)[C@H](Cc1ccccc1)NC(=O)c1[nH]cnc1C(=O)N[C@@H](Cc1ccccc1)C(=O)OCc1ccccc1 | -17% | ? | -5% | -16% | ? | ?
Cc1cccc(N2CCN(C(=O)c3cc(S(=O)(=O)N4CCOCC4)cn3C)CC2)c1C | -1% | i | 1% | 0% | i | -1%
COc1cc(C(=O)NCCCNc2nc3cc(C)cc(C)c3cc2C#N)cc(OC)c1OC | 0% | ? | -6% | 3% | 5.8µM* | 1%
O=C(NCc1ccccc1)c1ccc(-c2ccc(F)cc2)o1 | -14% | i | -18% | -2% | 18µM* | -2%
CC(C)=CCC[C@H](C)C[C@@H]1Cc2[nH]c(=S)[nH]c(=O)c2[C@@H](c2ccc(F)cc2)O1 | -26% | ? | . | -22% | i | .
CCOC(=O)C1CCN(C(=O)c2ccc(NC(=O)c3nsc4ccccc34)cc2)CC1 | . | . | -44% | . | . | 0%
CS(=O)(=O)c1cccc(C(=O)OCC(=O)Nc2ccc3c(c2)OCO3)c1 | 6% | . | 5% | -5% | . | 14%
Cc1cc(C)cc(NC(=O)C2CCN(S(=O)(=O)c3cccc(-c4noc(C)n4)c3)CC2)c1 | . | i | 0% | . | i | ?
CCOC(=O)c1c(C)n(C)c2ccc(OC)c(NC(=O)CCN3CCSCC3)c12 | 9% | i | -7% | 1% | 13µM* | 2%
NCCNC[C@@H]1COC2(CCCCCCCCCCC2)O1 | ? | i | -67% | 15µM* | ? | ?
Cc1ccc2c(c1)N(C(=O)N1CCC(C(=O)NCc3ccccc3F)CC1)CC(C)O2 (centres undefined) | . | i | -48% | . | i | 13µM*
Cc1ccc2nc3c(c(Nc4ccccc4)c2c1)CCC3 | ? | i | -42% | ? | ? | 13µM*
COc1ccc(CCNC(=O)c2ccc(CS(=O)(=O)Cc3ccc(C)cc3)o2)cc1OC | -4% | i | -52% | 9% | ? | -3%
CC(C)CCOP(=O)(c1ccc(N(C)C)cc1)C(Nc1ccccc1)c1ccc(N(C)C)cc1 (centres undefined) | -23% | i | -24% | -9% | i | ?
CN1OC[C@@H]2CN(Cc3ccc(Cl)cc3)[C@H](c3cccc(Br)c3)C[C@@H]21 | -14% | i | -48% | -9% | i | ?
COc1ccc(/C=C\c2onc(C)c2S(=O)(=O)N2CCC(C(=O)Nc3ccc(C)c(F)c3)CC2)cc1 | . | . | -15% | . | . | 11µM*
O=C(Nc1cc(C(F)(F)F)cc(C(F)(F)F)c1)[C@H]1O[C@@H](n2ccc(=O)[nH]c2=O)[C@H](O)[C@@H]1O | -10% | i | -24% | -7% | ? | ?
CC(NC(=O)COc1ccc(-c2nnco2)cc1)c1ccc(Cl)cc1Cl (centres undefined) | -14% | ? | -19% | 0% | 21µM* | -34%
COc1ccc(NC(=O)C(c2ccc(C#N)cc2)n2c(=O)c(-c3cc4ccccc4[nH]3)nc3ccccc32)cc1 (centres undefined) | ? | i | . | -29% | ? | .
O=C(CCl)N=c1sccn1Cc1ccccc1Cl | 0.092µM* | ? | 10µM* | 0.092µM* | ? | 11µM*
CC(=NNC(=S)N1CCN(c2ccccn2)CC1)c1ccccn1 | ? | i | 2% | -9% | 7.3µM* | 0%
COc1ccc(-n2nc3c(c2NC(=O)c2ccccc2)CS(=O)(=O)C3)cc1 | ? | i | -15% | -2% | i | -16%
